Reference: PubChem BioAssay (NCATS)
Results filed as inconclusive are left out. Activity calls are given as the source filed them. Unless noted, calls follow the shape of the dose curve; as a rule, active = well fitted inhibition curve with a large enough effect; inconclusive = small, poorly fitted or top-dose-only effect; inactive = flat fitted curve, though single readings scatter.

Columns and labels:
[1] = qHTS drug screen for cell cycle checkpoint inhibitors in PARPi-resistant BRCA-mutant ovarian cancer cell lines. (AID 1963452; calls by dose curve); settings: PEO1/OlaR viability, CellTiter-Glo luminescence, 96 h, stronger effect = lower value
Procedure, shortened: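 PEO1, PEO4 and PEO1/OlaR ovarian cancer cells, 600 per well, exposed 96 h at 37C to a dilution series. Viability read by CellTiter-Glo luminescence, normalized to DMSO and empty wells; activity summarized as Z-AUC.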

[2] = qHTS profiling for inhibitors of Plasmodium falciparum proliferation (AID 504749); also: nearly all actives have a fitted effect of over 60% in size; also: potency is read from the fitted curve at half-maximal effect;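 as to activity, negative = inhibition: 0% = DMSO vehicle and full inhibition = artemisinin control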; settings: P. falciparum in erythrocytes, SYBR Green DNA, 72 h
Procedure, shortened: (§1)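 Three-day growth assay of blood-stage parasites in erythrocytes (0.3% parasitemia, 2.5% hematocrit) at 37 C, 5% CO2, quantified by SYBR Green DNA staining after overnight detergent lysis.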

3D7 = assay: as above; settings: P. falciparum in erythrocytes, SYBR Green DNA, 72 h; series mostly up to 28.7 µM
Procedure, shortened: as §1

7G8 = assay: as above; settings: P. falciparum in erythrocytes, SYBR Green DNA, 72 h; series mostly up to 28.7 µM
Procedure, shortened: as §1

AA1029 = assay: as above; settings: P. falciparum in erythrocytes, SYBR Green DNA, 72 h; series mostly up to 28.7 µM
Procedure, shortened: as §1

AS120 = assay: as above; settings: P. falciparum in erythrocytes, SYBR Green DNA, 72 h; series mostly up to 28.7 µM
Procedure, shortened: as §1

ATS189 = assay: as above; settings: P. falciparum in erythrocytes, SYBR Green DNA, 72 h; series mostly up to 28.7 µM
Procedure, shortened: as §1

ATS95 = assay: as above; settings: P. falciparum in erythrocytes, SYBR Green DNA, 72 h; series mostly up to 28.7 µM
Procedure, shortened: as §1

C2A = assay: as above; settings: P. falciparum in erythrocytes, SYBR Green DNA, 72 h; series mostly up to 28.7 µM
Procedure, shortened: as §1

CP185 = assay: as above; settings: P. falciparum in erythrocytes, SYBR Green DNA, 72 h; series mostly up to 28.7 µM
Procedure, shortened: as §1

CP191 = assay: as above; settings: P. falciparum in erythrocytes, SYBR Green DNA, 72 h; series mostly up to 28.7 µM
Procedure, shortened: as §1

CP192 = assay: as above; settings: P. falciparum in erythrocytes, SYBR Green DNA, 72 h; series mostly up to 28.7 µM
Procedure, shortened: as §1

CP194 = assay: as above; settings: P. falciparum in erythrocytes, SYBR Green DNA, 72 h; series mostly up to 28.7 µM
Procedure, shortened: as §1

CP201 = assay: as above; settings: P. falciparum in erythrocytes, SYBR Green DNA, 72 h; series mostly up to 28.7 µM
Procedure, shortened: as §1

CP211 = assay: as above; settings: P. falciparum in erythrocytes, SYBR Green DNA, 72 h; series mostly up to 28.7 µM
Procedure, shortened: as §1

CP215 = assay: as above; settings: P. falciparum in erythrocytes, SYBR Green DNA, 72 h; series mostly up to 28.7 µM
Procedure, shortened: as §1

CP217 = assay: as above; settings: P. falciparum in erythrocytes, SYBR Green DNA, 72 h; series mostly up to 28.7 µM
Procedure, shortened: as §1

[3] = qHTS for identification of novel therapeutic agents for treatment of microphthalmiaassociated transcription factor (MiT) renal cell carcinoma (RCC) (AID 1963991); settings: CellTiter-Glo, 48 h, stronger effect = lower value
Procedure, shortened: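 Three TFE3-fusion RCC lines (UOK109, UOK124, UOK145), 500 cells/well in complete medium, were treated with MIPE 4.0 compounds for 48 hours at 37 C. Viability was by CellTiter-Glo luminescence, normalized to DMSO (100%) and empty wells (0%); curves fitted over 11 concentrations.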

CP203 = assay: qHTS profiling for inhibitors of Plasmodium falciparum proliferation (AID 504749); also: nearly all actives have a fitted effect of over 60% in size; also: potency is read from the fitted curve at half-maximal effect;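 as to activity, negative = inhibition: 0% = DMSO vehicle and full inhibition = artemisinin control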; settings: P. falciparum in erythrocytes, SYBR Green DNA, 72 h; series mostly up to 28.7 µM
Procedure, shortened: as §1

[4] = measured here: PEO1 parental Z-AUC
[5] = at 28.7 µM (top of the series), parasite line A
[6] = at 28.7 µM (top of the series), parasite line B
[7] = TFE3-RCC UOK109 viability, measured here: UOK109 Z-AUC
[8] = TFE3-RCC viability, measured here: UOK124 Z-AUC
[9] = TFE3-RCC viability, measured here: UOK145 Z-AUC

CCCc1cc(=O)[nH]c(=S)[nH]1
inactive: Z-AUC [1] -0.283 | activity, negative = inhibition [2, 5] 3.45% | activity, negative = inhibition [2, 6] 5.92% | Potency (3D7) | Potency (7G8) | Potency (AA1029) | Potency (AS120) | Potency (ATS189) | Potency (ATS95) | Potency (C2A) | Potency (CP185) | Potency (CP191) | Potency (CP192) | Potency (CP194) | Potency (CP201) | Potency (CP211) | Potency (CP215) | Potency (CP217)
0.119: Z-AUC ([1]; measured here: PEO4 Z-AUC)
-0.244: Z-AUC [1, 4]

O=C(O)c1cn(-c2ccc(F)cc2)c2cc(N3CCNCC3)c(F)cc2c1=O
0.628: z-score [3, 9]
0.947: Z-AUC ([1]; measured here: PEO4 Z-AUC)
0.568: z-score [3, 8]
inactive: Z-AUC [1] 0.692 | activity, negative = inhibition [2, 5] -18.3% | activity, negative = inhibition [2, 6] -17.6% | Potency (3D7) | Potency (AS120) | Potency (ATS189) | Potency (C2A) | Potency (CP191) | Potency (CP192) | Potency (CP217)
0.863: z-score [3, 7]
0.709: Z-AUC [1, 4]

CCc1nc(N)nc(N)c1-c1ccc(Cl)cc1
-0.843: Z-AUC ([1]; measured here: PEO4 Z-AUC)
inactive: Z-AUC [1] -0.192 | Potency (AA1029) | Potency (ATS189) | Potency (ATS95) | Potency (C2A) | Potency (CP185) | Potency (CP192) | Potency (CP194) | Potency (CP201) | Potency (CP203)
active: Potency ([2]; parasite line A) 0.0501 µM | Potency ([2]; parasite line B) 3.16 µM | Potency (3D7) 0.0794 µM | Potency (7G8) 10 µM
-0.422: Z-AUC [1, 4]

COc1ccc2cc([C@H](C)C(=O)O)ccc2c1
inactive: Z-AUC [1] -0.4 | activity, negative = inhibition ([2]; at 12.8 µM (top of the series), parasite line A) 6.49% | activity, negative = inhibition ([2]; at 12.8 µM (top of the series), parasite line B) -0.339% | Potency (7G8) | Potency (AA1029) | Potency (AS120) | Potency (ATS189) | Potency (ATS95) | Potency (C2A) | Potency (CP185) | Potency (CP191) | Potency (CP192) | Potency (CP194) | Potency (CP201) | Potency (CP203) | Potency (CP211) | Potency (CP215) | Potency (CP217)
0.689: z-score [3, 8]
1.29: z-score [3, 7]
-0.0585: Z-AUC ([1]; measured here: PEO4 Z-AUC)
0.68: z-score [3, 9]
-0.248: Z-AUC [1, 4]

N=C(N)c1ccc2cc(OC(=O)c3ccc(N=C(N)N)cc3)ccc2c1
-0.0134: z-score [3, 8]
0.795: Z-AUC ([1]; measured here: PEO4 Z-AUC)
0.107: z-score [3, 7]
0.542: Z-AUC [1, 4]
active: Potency (7G8) 11.2 µM | Potency (CP191) 3.98 µM
0.0541: z-score [3, 9]
inactive: Z-AUC [1] 0.0758 | Potency (CP192)

O=c1oc2cc(O)ccc2s1
inactive: Z-AUC [1] 0.214 | activity, negative = inhibition [2, 5] -2.41% | activity, negative = inhibition [2, 6] -10.3% | Potency (3D7) | Potency (AA1029) | Potency (AS120) | Potency (ATS189) | Potency (ATS95) | Potency (C2A) | Potency (CP185) | Potency (CP191) | Potency (CP192) | Potency (CP194) | Potency (CP201) | Potency (CP203) | Potency (CP211) | Potency (CP215) | Potency (CP217)
1.32: z-score [3, 9]
0.455: z-score [3, 8]
1.28: Z-AUC ([1]; measured here: PEO4 Z-AUC)
0.00456: Z-AUC [1, 4]
0.879: z-score [3, 7]
